Measurements taken from PubChem BioAssay (EPA / NIEHS).
Activity calls are given as the source filed them. How the source made its calls: active means hit-call score of the fitted dose curve at least 0.9, where 1 is the maximum; inactive means score below 0.9.

Columns and labels:
[1] = ATG_CRE_CIS: Attagene CIS-FACTORIAL HepG2 Assay for human cAMP Responsive Element (CRE) binding protein 3 (AID 2282926); conditions: HepG2 CRE cis-reporter, Attagene multiplexed mRNA; actives raise or lower the signal
How it was run: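 Transfected HepG2 were treated for 24 hours, then RNA was extracted and reporter cDNA amplified with sequence-specific primers. Labelled fragments were separated by capillary electrophoresis, and the CRE signal was fitted bidirectionally with DMSO as baseline.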

[2] = target: CCAAT/enhancer-binding protein beta (Homo sapiens) (UniProt P17676); experiment: ATG_C_EBP_CIS: Attagene CIS-FACTORIAL HepG2 Assay for human CCAAT/Enhancer Binding Protein (C/EBP) beta (AID 2282927); conditions: HepG2 Attagene cis-factorial transcription factor reporter; actives raise or lower the signal
Chain of CCAAT/enhancer-binding protein beta (Homo sapiens) (P17676 whole entry, looked up): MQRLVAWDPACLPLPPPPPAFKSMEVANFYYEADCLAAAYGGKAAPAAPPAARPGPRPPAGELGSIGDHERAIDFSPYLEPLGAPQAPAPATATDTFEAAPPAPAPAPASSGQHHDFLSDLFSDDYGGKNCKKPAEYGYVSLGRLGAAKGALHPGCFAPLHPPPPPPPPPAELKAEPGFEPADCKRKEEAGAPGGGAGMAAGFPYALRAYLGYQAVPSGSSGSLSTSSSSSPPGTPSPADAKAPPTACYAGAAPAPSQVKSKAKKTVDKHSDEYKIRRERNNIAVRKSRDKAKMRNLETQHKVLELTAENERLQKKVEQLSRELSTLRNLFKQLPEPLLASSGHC
How it was run: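 RT-PCR/capillary electrophoresis fluorescence of reporter mRNA, 24 h post-dose, in HepG2 cells carrying transfected cis-promoter reporter units. Bidirectional curve fitting against DMSO baseline captures gain or loss of signal.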

[3] = ATG_CMV_CIS: Attagene CIS-FACTORIAL HepG2 Assay for human CMV (Internal Marker) (AID 2282928); conditions: HepG2 CMV promoter reporter, transcription factor profiling; actives raise or lower the signal;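 further: endpoint acts as a background internal control marker rather than a target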
How it was run: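 CMV internal-marker background readout in transiently transfected HepG2 cells bearing cis-regulated reporter units. Reporter mRNA is measured 24 h after dosing by RT-PCR and capillary electrophoresis, with bidirectional fitting against DMSO.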

[4] = ATG_DR4_LXR_CIS: Attagene CIS-FACTORIAL HepG2 Assay for human Liver X Receptor (LXR), DR4 submotif (AID 2282929); conditions: HepG2 Attagene DR4 cis-reporter, mRNA transcription; actives raise or lower the signal
How it was run: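 Transiently transfected HepG2 liver cells; cis-regulated reporters; 24 h dosing. RT-PCR plus CE read-out of reporter mRNA. DMSO baseline, bidirectional curve fitting.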

[5] = target: Aryl hydrocarbon receptor (Homo sapiens) (UniProt P35869); experiment: ATG_Ahr_CIS: Attagene CIS-FACTORIAL HepG2 Assay for human Aryl Hydrocarbon Receptor (Ahr) (AID 2282930); conditions: HepG2 AhR cis-factorial reporter transcription; actives raise or lower the signal
Chain of Aryl hydrocarbon receptor (Homo sapiens) (P35869 whole entry, looked up): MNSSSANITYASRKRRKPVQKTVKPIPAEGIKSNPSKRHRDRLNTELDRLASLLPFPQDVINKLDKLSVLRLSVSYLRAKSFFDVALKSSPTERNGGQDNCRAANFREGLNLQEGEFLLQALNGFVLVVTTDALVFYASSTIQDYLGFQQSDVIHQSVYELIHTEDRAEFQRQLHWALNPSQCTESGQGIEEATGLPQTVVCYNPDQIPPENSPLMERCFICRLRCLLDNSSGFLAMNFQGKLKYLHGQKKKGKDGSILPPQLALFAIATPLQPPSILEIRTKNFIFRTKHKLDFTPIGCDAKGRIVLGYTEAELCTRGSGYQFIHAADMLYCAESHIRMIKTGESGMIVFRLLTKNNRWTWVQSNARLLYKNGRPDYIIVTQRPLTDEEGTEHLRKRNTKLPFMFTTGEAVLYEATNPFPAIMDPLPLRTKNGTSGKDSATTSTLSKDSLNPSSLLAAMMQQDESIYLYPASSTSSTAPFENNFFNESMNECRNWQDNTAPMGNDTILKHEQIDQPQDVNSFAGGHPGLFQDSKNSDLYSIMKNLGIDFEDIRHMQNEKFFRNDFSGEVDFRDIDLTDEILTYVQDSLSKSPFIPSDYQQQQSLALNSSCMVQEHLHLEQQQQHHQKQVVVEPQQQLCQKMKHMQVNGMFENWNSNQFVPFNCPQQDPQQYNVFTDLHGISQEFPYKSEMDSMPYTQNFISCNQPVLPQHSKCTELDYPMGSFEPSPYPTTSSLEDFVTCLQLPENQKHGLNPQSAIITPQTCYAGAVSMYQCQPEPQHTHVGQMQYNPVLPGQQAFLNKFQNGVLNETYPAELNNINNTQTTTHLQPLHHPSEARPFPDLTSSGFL
How it was run: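 HepG2 cells transiently transfected with cis-element-driven multiplexed reporter transcription units; endogenous transcription factor activity measured as reporter mRNA 24 h after dosing. RT-PCR, 6-FAM labelling, HpaI digestion, capillary electrophoresis; bidirectional fitting versus DMSO baseline.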

[6] = ATG_AP_1_CIS: Attagene CIS-FACTORIAL HepG2 Assay for human Activator Protein 1 (AP-1) (AID 2282931); conditions: HepG2 Attagene cis-factorial AP-1 reporter mRNA; actives raise or lower the signal
How it was run: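 We transfected HepG2 cells transiently with a set of cis-regulated reporter transcription units, dosed them for 24 h, and quantified reporter mRNA via RT-PCR and capillary electrophoresis, scoring gain or loss of signal relative to DMSO.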

[7] = ATG_AP_2_CIS: Attagene CIS-FACTORIAL HepG2 Assay for human Activator Protein 2 (AP-2) (AID 2282932); conditions: HepG2 AP-2 cis-reporter, Attagene transcription factor profiling; actives raise or lower the signal
How it was run: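 HepG2 cells were transiently transfected with multiple cis-promoter reporter transcription units and dosed for 24 h. Reporter mRNA was measured by RT-PCR with capillary electrophoresis fluorescence; bidirectional fits relative to DMSO baseline.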

[8] = ATG_BRE_CIS: Attagene CIS-FACTORIAL HepG2 Assay for human Bone Morphogenetic Protein (BMP) Response Element (BRE) (AID 2282933); conditions: HepG2 BMP response element reporter, Attagene transcription factor profiling; actives raise or lower the signal
How it was run: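 HepG2 cells transiently transfected with multiplexed cis-element reporter units were dosed with chemical for 24 h. Reporter mRNA was measured by RT-PCR with fluorescent labelling, HpaI digestion and capillary electrophoresis; bidirectional fitting relative to DMSO.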

[9] = target: Retinoic acid receptor alpha (Homo sapiens) (UniProt P10276); experiment: ATG_DR5_RAR_CIS: Attagene CIS-FACTORIAL HepG2 Assay for human Retinoic Acid Receptor Alpha (RARE), DR5 submotif (AID 2282934); conditions: HepG2 Attagene cis-factorial RARE DR5 reporter, mRNA; actives raise or lower the signal
Chain of Retinoic acid receptor alpha (Homo sapiens) (P10276 whole entry, looked up): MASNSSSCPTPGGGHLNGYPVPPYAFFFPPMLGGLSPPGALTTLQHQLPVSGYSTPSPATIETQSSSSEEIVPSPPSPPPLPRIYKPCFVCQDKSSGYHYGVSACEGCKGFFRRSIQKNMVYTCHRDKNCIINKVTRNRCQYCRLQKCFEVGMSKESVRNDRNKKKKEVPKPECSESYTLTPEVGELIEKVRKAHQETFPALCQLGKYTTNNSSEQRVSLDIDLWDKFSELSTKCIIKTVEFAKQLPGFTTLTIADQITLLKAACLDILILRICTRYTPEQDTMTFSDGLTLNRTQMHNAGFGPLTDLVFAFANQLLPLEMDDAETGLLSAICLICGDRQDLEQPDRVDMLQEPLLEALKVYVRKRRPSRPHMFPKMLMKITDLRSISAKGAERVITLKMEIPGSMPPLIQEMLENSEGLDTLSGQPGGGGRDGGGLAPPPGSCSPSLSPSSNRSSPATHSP
How it was run: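 HepG2 cells transiently transfected with multiplexed reporter units under cis (DR5 RARE) promoters, so endogenous transcription factor activity is measured. After 24 h compound exposure, reporter mRNA is quantified by RT-PCR with fluorescent labelling and capillary electrophoresis; bidirectional fitting versus DMSO.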

[10] = target: Transcription factor E2F1 (Homo sapiens) (UniProt Q01094); experiment: ATG_E2F_CIS: Attagene CIS-FACTORIAL HepG2 Assay for human E2F Transcription Factor 1 (AID 2282935); conditions: HepG2 Attagene cis-reporter, E2F reporter RNA transcripts; actives raise or lower the signal
Chain of Transcription factor E2F1 (Homo sapiens) (Q01094 whole entry, looked up): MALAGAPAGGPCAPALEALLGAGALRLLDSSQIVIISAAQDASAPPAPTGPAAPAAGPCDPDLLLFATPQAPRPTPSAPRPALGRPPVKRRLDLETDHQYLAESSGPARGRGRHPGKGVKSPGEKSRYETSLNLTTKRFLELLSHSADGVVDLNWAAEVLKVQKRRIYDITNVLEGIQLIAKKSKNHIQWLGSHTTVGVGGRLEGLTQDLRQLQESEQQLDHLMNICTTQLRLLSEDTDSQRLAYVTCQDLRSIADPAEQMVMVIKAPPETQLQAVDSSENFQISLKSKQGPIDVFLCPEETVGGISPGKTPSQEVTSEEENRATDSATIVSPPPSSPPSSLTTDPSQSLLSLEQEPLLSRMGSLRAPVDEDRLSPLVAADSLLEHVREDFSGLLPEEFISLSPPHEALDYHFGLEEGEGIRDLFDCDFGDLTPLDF
How it was run: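 HepG2 cells transiently transfected with multiplexed cis-element reporter units, dosed for 24 h. Reporter mRNA measured by RT-PCR, 6-FAM primer-extension labeling, HpaI digestion and capillary electrophoresis; bidirectional fit versus DMSO baseline.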

[11] = ATG_E_Box_CIS: Attagene CIS-FACTORIAL HepG2 Assay for human Enhancer Box (E-box) (AID 2282936); conditions: HepG2 E-box cis-reporter transcription, actives raise or lower the signal
How it was run: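 HepG2 cells transiently transfected with multiplexed cis-element reporter units sensing endogenous transcription factor activity; 24 h compound exposure. Reporter mRNA measured by RT-PCR, 6-FAM primer extension, HpaI digestion and capillary electrophoresis; bidirectional fit versus DMSO.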

[12] = ATG_EGR_CIS: Attagene CIS-FACTORIAL HepG2 Assay for human Early Growth Response 1 (EGR1) (AID 2282938); conditions: HepG2 Attagene CIS-FACTORIAL EGR reporter mRNA; actives raise or lower the signal
How it was run: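 Multiplexed cis-reporter system in human hepatoma HepG2 cells, transiently transfected. Cells are dosed for 24 h; reporter transcripts are amplified, fluorescently tagged and sized by capillary electrophoresis, with DMSO as negative control.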

[13] = ATG_M_19_CIS: Attagene CIS-FACTORIAL HepG2 Assay for M19 Transcription Factor (Internal Marker) (AID 2282939); conditions: HepG2 Attagene CIS-FACTORIAL M19 internal marker reporter; actives raise or lower the signal
How it was run: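 HepG2 cells transiently transfected with cis-regulated multiple reporter transcription units were dosed for 24 h; reporter mRNA was quantified by RT-PCR, 6-FAM primer-extension labelling, HpaI digestion and capillary electrophoresis, with bidirectional fitting against DMSO baseline.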

[14] = target: Hepatocyte nuclear factor 3-beta (Homo sapiens) (UniProt Q9Y261); experiment: ATG_FoxA2_CIS: Attagene CIS-FACTORIAL HepG2 Assay for human Forkhead box A2 (FOXA2) (AID 2282942); conditions: HepG2 cis-reporter transcription factor activity, 24 h; actives raise or lower the signal
Chain of Hepatocyte nuclear factor 3-beta (Homo sapiens) (Q9Y261 whole entry, looked up): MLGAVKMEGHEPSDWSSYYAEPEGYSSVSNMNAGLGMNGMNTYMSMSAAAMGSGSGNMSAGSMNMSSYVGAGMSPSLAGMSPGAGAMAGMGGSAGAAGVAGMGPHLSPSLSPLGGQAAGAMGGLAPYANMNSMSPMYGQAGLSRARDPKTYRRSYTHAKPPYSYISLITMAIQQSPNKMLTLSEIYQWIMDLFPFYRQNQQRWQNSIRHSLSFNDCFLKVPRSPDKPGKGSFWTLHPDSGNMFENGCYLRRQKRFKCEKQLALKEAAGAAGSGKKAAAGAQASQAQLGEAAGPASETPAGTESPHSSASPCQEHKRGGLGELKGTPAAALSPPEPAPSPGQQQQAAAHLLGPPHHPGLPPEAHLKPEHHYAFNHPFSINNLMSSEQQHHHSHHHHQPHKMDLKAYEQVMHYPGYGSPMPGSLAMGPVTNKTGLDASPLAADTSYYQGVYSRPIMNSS
How it was run: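 Multiplexed cis-element reporter assay in transiently transfected HepG2. Twenty-four hours post-dosing, RNA was reverse-transcribed, amplified, FAM-labelled, HpaI-digested and separated by CE. Activity gain or loss relative to DMSO.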

[15] = ATG_FoxO_CIS: Attagene CIS-FACTORIAL HepG2 Assay for human Forkhead box O (FoxO) (AID 2282943); conditions: HepG2 Attagene cis-reporter, FoxO element, mRNA; actives raise or lower the signal
How it was run: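 HepG2 cells transiently transfected with cis-promoter-driven multiple reporter transcription units; 24 h after chemical dosing, reporter mRNA quantified by RT-PCR, fluorescent primer extension, HpaI digestion and capillary electrophoresis. Bidirectional fitting versus DMSO baseline.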

[16] = ATG_GATA_CIS: Attagene CIS-FACTORIAL HepG2 Assay for human GATA Binding Protein (AID 2282944); conditions: HepG2 GATA cis-element reporter, Attagene multiplex mRNA; actives raise or lower the signal
How it was run: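 HepG2 cells transiently transfected with multiplexed cis-element reporter units reflecting endogenous transcription factor activity; reporter mRNA measured after 24 h dosing by RT-PCR, 6-FAM labeling, HpaI digestion and capillary electrophoresis. Bidirectional fitting versus DMSO baseline.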

[17] = ATG_GLI_CIS: Attagene CIS-FACTORIAL HepG2 Assay for human Zinc Finger Protein GLI1 (AID 2282945); conditions: HepG2, Attagene cis-factorial reporter mRNA, GLI element; actives raise or lower the signal
How it was run: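 HepG2 cells transiently transfected with cis-promoter multiplexed reporter units report endogenous transcription factor activity. After 24 h chemical exposure, reporter mRNA was quantified by RT-PCR, 6-FAM labelling, HpaI digestion and capillary electrophoresis, with bidirectional fitting against DMSO.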

[18] = ATG_Ets_CIS: Attagene CIS-FACTORIAL HepG2 Assay for human Erythroblast Transformation Specific (ETS) (AID 2282941); conditions: HepG2 ETS cis-reporter transcription, actives raise or lower the signal
How it was run: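 HepG2 cells transfected with multiple cis-regulated reporter units measuring endogenous ETS-driven transcription, 24 h after dosing. Reporter mRNA quantified by RT-PCR with capillary electrophoresis; bidirectional fit relative to DMSO.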

[19] = target: Bile acid receptor (Homo sapiens) (UniProt Q96RI1); experiment: ATG_IR1_CIS: Attagene CIS-FACTORIAL HepG2 Assay for human Nuclear Receptor Subfamily 1 Group H Member 4 (NR1H4), IR1 submotif (AID 2282946); conditions: IR1 reporter transcription, actives raise or lower the signal
Chain of Bile acid receptor (Homo sapiens) (Q96RI1 whole entry, looked up): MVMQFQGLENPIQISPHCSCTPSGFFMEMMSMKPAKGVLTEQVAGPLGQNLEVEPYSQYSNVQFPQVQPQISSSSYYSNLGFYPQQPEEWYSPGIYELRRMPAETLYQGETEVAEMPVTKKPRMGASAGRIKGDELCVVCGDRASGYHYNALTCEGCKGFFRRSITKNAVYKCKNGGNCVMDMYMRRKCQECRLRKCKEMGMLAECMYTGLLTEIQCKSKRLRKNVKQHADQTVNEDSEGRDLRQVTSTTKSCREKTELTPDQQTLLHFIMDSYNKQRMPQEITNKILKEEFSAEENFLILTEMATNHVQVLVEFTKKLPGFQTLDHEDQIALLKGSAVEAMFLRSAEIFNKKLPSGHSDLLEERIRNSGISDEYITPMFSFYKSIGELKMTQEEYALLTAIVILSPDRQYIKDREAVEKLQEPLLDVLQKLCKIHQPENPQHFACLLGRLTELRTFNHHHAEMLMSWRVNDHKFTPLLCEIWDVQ
How it was run: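 Transient MRTU transfection, HepG2; 24 h dosing; RNA → RT-PCR → 6-FAM primer extension → HpaI digest → capillary electrophoresis fluorescence. Gain/loss of signal fitted relative to DMSO.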

Measured: outcome

CN(C)c1ccncc1
not listed: [18] | [19]
inactive: all other assays above

NCc1ccco1
inactive: all assays above

c1ccc2[nH]cnc2c1
not listed: [11] | [13] | [18]
inactive: all other assays above

c1ccc(Oc2ccccc2)cc1
not listed: [16]
inactive: all other assays above
